Measurements as given in PubChem BioAssay (NCATS).
Results filed as inconclusive are left out. Where a call stands in place of a potency, no number is given. Active and inactive are the calls of the source. Calls come from the whole dose curve; as a rule, active = well fitted curve in the direction sought with a large enough effect; inconclusive = small, poorly fitted or top-dose-only effect, or another doubt; inactive = no such curve, though single readings can be large; an effect the other way counts as inactive or inconclusive.

What was measured:
[1] = qHTS for compounds that reverse cellular toxicity of Amyloid beta (A-beta) peptide in yeast: LOPAC Validation Assay (AID 720559)
In short: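 Rescue of A-beta toxicity was scored as yeast growth by 600 nm absorbance after 48 hr at 30 C with compound. Normalization used DMSO (negative) and equimolar ferric chloride plus clioquinol (positive).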

[2] = qHTS for Activators of Parkin Expression: LOPAC Validation Assay (NLuc Reporter) (AID 720572)
In short: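 Neuronal cells with a Parkin promoter-driven FLuc/NLuc coincidence reporter were treated 24 h at 37 C in 7-point dose response (LOPAC). NLuc luminescence read after FLuc; signals normalized to DMSO and positive control (100%).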

[3] = qHTS for Activators of Parkin Expression: LOPAC Validation Assay (FLuc Reporter) (AID 720573)
In short: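 FLuc signal from Parkin-promoter coincidence reporter neuronal cells, normalized to DMSO and positive control (100%). Cells (1,500/well) pre-incubated 24 h, then exposed to LOPAC compounds in 7-point dose response for 24 h at 37 C, 5% CO2.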

## O=C(O)c1cccnc1C(=O)O
[1]
  outcome: inactive
[2]
  Potency: inactive
[3]
  Potency: inactive

## Nn1nnc2ccccc21
[1]
  outcome: inactive
[2]
  Potency: inactive
[3]
  Potency: inactive

## O=c1onc2n1-c1cc(Br)ccc1OC2
[1]
  outcome: inactive
[3]
  Potency: inactive

## [Li+]
[1]
  outcome: inactive
[2]
  Potency: inactive
[3]
  Potency: inactive

## COC(=O)C(C)(N)Cc1ccc(O)cc1 (centres undefined)
[1]
  outcome: inactive
[2]
  Potency: inactive
[3]
  Potency: inactive

## NCC(O)C1CCCCCCC1 (centres undefined)
[1]
  outcome: inactive
[2]
  Potency: inactive
[3]
  Potency: inactive

## O=C(O)CCC(=O)N1CCCC1C(=O)O (centres undefined)
[1]
  outcome: inactive
[3]
  Potency: inactive

## Nc1ncnc2c1nc(Sc1ccc(Cl)cc1)n2[C@H]1OC2COP(=O)(O)O[C@@H]2C1O (some centres undefined)
[1]
  outcome: inactive
[2]
  Potency: inactive
[3]
  Potency: inactive

## C=C(C)C1CC=C(C(=O)O)CC1 (centres undefined)
[1]
  outcome: inactive
[2]
  Potency: inactive
[3]
  Potency: inactive

## NC[C@@H]1O[C@H](c2ccccc2)Cc2c1ccc(O)c2O
[1]
  outcome: inactive
[2]
  Potency: inactive
[3]
  Potency: inactive

## CCCCCCC(=O)OC1CC(C)(C)NC(C)(C)C1
[1]
  outcome: inactive
[2]
  Potency: inactive
[3]
  Potency: inactive

## CC(C)C[C@H](NC(=O)[C@H](O)[C@H](N)Cc1ccccc1)C(=O)O
[1]
  outcome: inactive
[3]
  Potency: inactive

## COc1ccccc1N1CCN(CCCCN2C(=O)c3ccccc3C2=O)CC1
[1]
  outcome: inactive
[3]
  Potency: inactive

## O=C(O)c1ccccc1Nc1cccc(OCc2ccc3ccccc3n2)c1
[2]
  Potency: inactive
[3]
  Potency: inactive

## CC(=O)[C@H]1CCC2C3CC=C4C[C@@H](OS(=O)(=O)O)CC[C@]4(C)C3CC[C@@]21C (some centres undefined)
[2]
  Potency: inactive
[3]
  Potency: inactive

## C[C@](Cc1ccc(O)c(O)c1)(NN)C(=O)O
[1]
  outcome: inactive
[2]
  Potency: inactive
[3]
  Potency: inactive

## CCN(c1nc(N)c(C(=O)N=C(N)N)nc1Cl)C(C)C
[2]
  Potency: inactive
[3]
  Potency: inactive

## Nc1nc2[nH]c(=O)cnc2c(=O)[nH]1
[1]
  outcome: inactive
[2]
  Potency: inactive
[3]
  Potency: inactive

## C=C1C[C@@]23CC[C@H]4[C@@](C)(CCC[C@@]4(C)C(=O)OC4OC(CO)C(O)C(O)C4O)[C@@H]2CC[C@]1(OC1OC(CO)C(O)C(O)C1OC1OC(CO)C(O)C(O)C1O)C3 (some centres undefined)
[2]
  Potency: inactive
[3]
  Potency: inactive
